Measured values from PubChem BioAssay AID1460 (National Center for Advancing Translational Sciences (NCATS), 2008).
The campaign covered roughly 270,000 compounds. About 5,800 (2.1%) were called active. Inconclusive results (about 16%) are left out. Calls come from the whole dose curve; as a rule, active = well fitted inhibition curve with a large enough effect; inconclusive = small, poorly fitted or top-dose-only effect; inactive = flat fitted curve, though single readings scatter. The full list was thinned out, with actives kept by preference.

What follows are compounds tested against Microtubule-associated protein tau (Homo sapiens) (UniProt P10636) (assay: qHTS for Inhibitors of Tau Fibril Formation, Thioflavin T Binding). Settings: recombinant tau K18 P301L (four-repeat tau fragment), heparin-induced fibrillization, ThT fluorescence; series mostly up to 57.4 µM; activity, negative = inhibition: at the top concentration.
Sequence of Microtubule-associated protein tau (Homo sapiens) (P10636 561-689 P618L limits assumed): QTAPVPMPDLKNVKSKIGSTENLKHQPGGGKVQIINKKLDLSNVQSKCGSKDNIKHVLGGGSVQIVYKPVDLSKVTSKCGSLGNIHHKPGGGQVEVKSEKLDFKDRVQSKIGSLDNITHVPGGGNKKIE
Procedure, shortened: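 K18 P301L tau (15 uM + 0.24 uM Alexa 594-tagged), heparin 20 uM, NaOAc pH 7, 6 h 37 C; ThT 30 uM, 1 h RT, ex 450/em 510 nm.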
% is set by controls: 0 for no effect and ±100 for the full control effect; potency is the fitted concentration of half-maximal effect.
Note: nearly all actives have a fitted effect of over 55% in size.

activity, negative = inhibition, inactive:
CCC(=O)Nc1ccccc1-c1nc2ccccc2n(CC(=O)Nc2ccc(C)c(C)c2)c1=O -4.76%
Cc1ccc2sc(N(Cc3cccnc3)C(=O)C3COc4ccccc4O3)nc2c1C (stereo not drawn) -8.74%
Cc1ccc(Cl)cc1NC(=O)CCC(=O)N1CC(C)Sc2ccccc21 (stereo not drawn) -16.2%
COc1ccc(Cn2c(=O)cc(C)[nH]c2=S)cc1 -15.3%
COCCNC(=O)c1ccccc1NS(=O)(=O)c1ccc(C)c([N+](=O)[O-])c1 5.22%
COc1ccccc1OCC(=O)Nc1nnc2n1CCS2 -8.04%
CCc1ccc(NC(=O)CCS(=O)(=O)c2cc3c(cc2Cl)NC(=O)CO3)cc1 1.33%
CCOc1ccc2nc(N3CCCC(C(=O)Nc4cc(C)ccc4C)C3)sc2c1 (stereo not drawn) -8.84%
COc1ccc(OCc2ccc(-c3nc(C#N)c(N4CCN(c5ccccc5)CC4)o3)o2)cc1 -13%
COc1ccc(Cn2ccn(CC(=O)Nc3cc(C)ccc3C)c(=O)c2=O)cc1 -16.1%
CCCNC(=O)c1ccc(Cn2c(SCC(N)=O)nc3ccccc3c2=O)cc1 6.62%
COc1cc(OC)c(NC(=O)Cc2ccc(-n3c(C)nc4cccnc43)cc2)cc1Cl -1.35%
CCOC(=O)CNC(=O)c1cc2c(=O)n3cccc(C)c3nc2s1 -2.97%
CCCn1c2ccccc2c2cnn(CC(=O)NCCCN3CCCCC3CC)c(=O)c21 (stereo not drawn) -11.7%
Cc1ccc(NC(=O)c2ccc(CN3CC(=O)N4CCCCC4C3=O)cc2)c(Cl)c1 (stereo not drawn) -11.5%
O=C(NC(Cc1c[nH]c2ccccc12)C(=O)N/N=C/c1ccc(Br)cc1)c1cccs1 (stereo not drawn) 1.42%
O=C(N/N=C/c1ccc2c(c1)OCO2)C(=O)N1CCCC1 -6.29%
Cc1cc2nn(-c3ccc(Cl)cc3)nc2cc1NC(=O)C(C)C 4.08%
O=C(Nc1ccc(S(=O)(=O)N2CCC(c3nc4ccccc4s3)CC2)cc1)c1ccccc1F 2.61%
Cc1cc(NC(=O)c2ccc(-c3ccc(Cl)cc3)o2)cc(-c2nc3ncccc3o2)c1O -20%
COc1ccc(-c2nc3scc(CCNS(=O)(=O)c4cc(F)ccc4OC)n3n2)cc1OC -10.1%
Clc1cccc(-n2ncc3c(NCCc4ccccc4)ncnc32)c1 -9.03%
CC(=O)N1CCCc2cc(S(=O)(=O)N3CCC(C(=O)NCc4ccc(C)cc4)CC3)ccc21 -0.974%
O=C(NCCCc1ccccc1)c1ccc2c(c1)sc1nc(-c3ccc(F)cc3)cn12 -2.4%
CN1/C(=C\C(=O)c2oc3ccccc3c2N)C(C)(C)c2ccccc21 -9.9%
Nc1nnnn1CC(=O)N/N=C/c1ccc(-c2cccc(Cl)c2)o1 3.14%
Cc1oc2c(c1C(=O)Nc1ccc(F)c(F)c1)C1=NCCN1C=N2 -10.3%
Cc1c(NC(=O)/C=C/C(=O)O)cccc1[N+](=O)[O-] -6.29%
CC1=CC(C)(C)N(C(=O)CSc2nnc(-c3ccccc3)o2)c2ccc(C)cc21 -11.5%
O=C(Nc1ccc(C(=O)OCc2cc(=O)n3nc(C4CC4)sc3n2)cc1)c1ccc(F)cc1 6.18%
CSc1ccc(S(=O)(=O)NC2CCCCC2)cc1 -14.1%
COc1cc(/C=N/NC(=O)Nc2ccccc2)ccc1OCCOc1ccccc1C -11.5%
CCN(CC)c1ccc2c(Nc3ccccc3)c(C=O)c(=O)oc2c1 -12.6%
Cc1ccnc(Nc2nc3ccccc3s2)n1 -16%
COc1ccccc1CN1CCC(CNC(=O)c2cnn(-c3cccc(Cl)c3)c2C2CCN(C(=O)OC(C)(C)C)CC2)CC1 -15.4%
CC(C)(C)c1ccc(C(=O)NCC(c2ccco2)S(=O)(=O)c2ccc(F)cc2)cc1 (stereo not drawn) -13.2%
CCN(CC)C(=O)CSc1nc2cc3c(cc2c(=O)n1CCCC(=O)NCc1ccc2c(c1)OCO2)OCO3 -2.2%
CCOc1ccc(/C=N/NC(=O)CSc2ccccn2)cc1O -6.19%
COc1ccccc1CNC(=O)C(=O)NCC(c1cccs1)S(=O)(=O)c1cccs1 (stereo not drawn) -3.27%
COc1ccc(OC)c(-c2nc(C(N)=O)c3c(n2)n(-c2ccc4c(c2)OCO4)c(=O)n3C)c1 -10.3%
COc1ccccc1CNC(=O)Cn1nc(C)c2nn(-c3ccc(Cl)cc3)c(C)c2c1=O 4.79%
COc1ccccc1N1CCN(C2C(=O)c3ccccc3N2C(C)=O)CC1 (stereo not drawn) -2.56%
Cc1ccc(Cl)cc1NC(=O)c1ccccn1 -6.15%
COc1cc(C(=O)NCCS(=O)(=O)N2CCN(c3ccccc3)CC2)cc(OC)c1OC 3.32%
Cc1cccc(S(=O)(=O)CC(=O)Nc2nc(-c3ccccc3)cs2)c1 -17.8%
Cc1c(C)n(Cc2ccc(Cl)cc2)c2ccc(C(=O)NCCc3ccc(S(N)(=O)=O)cc3)cc12 -2.45%
O=C(CSc1nnc(-c2ccncc2)n1-c1ccccc1)Nc1ccc(Cl)c(Cl)c1 9.69%
COc1ccc(-c2nn3c(=O)cc(CN4CCN(C(=O)c5ccc(OC)c(OC)c5)CC4)nc3s2)cc1 -16.3%
NS(=O)(=O)c1ccc(NC(=O)COC(=O)c2c3c(nc4ccccc24)/C(=C\c2ccc4c(c2)OCO4)CCC3)cc1 -5.39%
COc1ccc2c(c1OC)C(=O)OC2c1c(O)nc(SC)n(-c2ccccc2)c1=O (stereo not drawn) -12.8%
O=C(CCc1ccccc1)NCc1ccc2c(c1)CCN2C(=O)c1ccccc1 -2.41%
CCC1S/C(=N/N=C/c2ccco2)NC1=O (stereo not drawn) 0.34%
CC1Cc2cc(S(=O)(=O)CCC(=O)Nc3ccc(F)c(Cl)c3)ccc2N1C(=O)C1CC1 (stereo not drawn) 1.55%
CC(C)CC(=O)NCC(c1ccc2c(c1)OCO2)N1CCN(c2ccc(F)cc2)CC1 (stereo not drawn) -1.35%
CC(=O)N1c2ccc(S(=O)(=O)N3CCCCCC3)cc2CC1C(=O)NCc1ccccc1C (stereo not drawn) -5.53%
Cn1ccc2cc(S(=O)(=O)N3CCCC(C(=O)NCc4ccccc4F)C3)ccc21 (stereo not drawn) 4.83%
Cc1cc(/C=N/NC(=O)c2cccnc2)c(C)n1CC(C)C -11.4%
Cc1[nH]c2ccccc2c1SCC(=O)Nc1nccs1 -6.38%
CCOc1cc(C2C(C(=O)Nc3ccc(OC)cc3)=C(C)Nc3nc(SC)nn32)ccc1O (stereo not drawn) -15.4%
CCN(Cc1ccccc1)C(=O)c1cn(-c2cccc(OC)c2)c(=O)c2ccccc12 -12%
COc1ccc(NC(=O)CSc2nccn2C2CCCC2)cc1OC -1.2%
Cc1c(C(=O)N/N=C/c2ccccc2)[nH]c2c([N+](=O)[O-])cccc12 -2.9%
CCOc1ccc(CNC(=O)c2ccc3nc(CC)c(CC)nc3c2)cc1OC 0.219%
Cc1ccc(-c2csc(SCC(=O)Nc3cc(C)on3)n2)cc1 -1.99%
CCOc1ccccc1N=C1NC(=O)CS1 -1.39%
COc1cccc(Cn2c(CNS(=O)(=O)c3ccc(Cl)s3)nc3cccnc32)c1 -11.9%
COc1ccccc1CNS(=O)(=O)c1cc(Br)cc2c1N(C(C)=O)C(C)C2 (stereo not drawn) -3.82%
O=C(Nc1ccccc1Br)c1cc(CN2CCCC2)on1 -4.74%
Cc1ccc(-n2c(SCC(=O)Nc3cccc(F)c3)nc3c(oc4ccccc43)c2=O)cc1C 5.17%
CCn1c2c(c(=O)n3ncc(C(=O)N4CCN(c5ccccc5)CC4)c13)CN(Cc1ccc(OC)cc1)CC2 -8.87%
Cc1ccc(Nc2nnc(SCc3ccccc3)s2)cc1 -9.63%
COCC(=O)N=Nc1c(O)[nH]c2ccccc12 2.47%
CCCCNC(=O)C(=O)c1ccccc1NC(C)=O 0.0865%
Cc1ccc(N2C(=O)C3C(c4ccccc4)(C2=O)C3(c2ccccc2)c2ccccc2)cc1 (stereo not drawn) 4.8%
C=CCOc1ccc(/C=N/NC(=O)C(C)Sc2ccccn2)cc1OCC (stereo not drawn) -0.608%
Oc1ccccc1/C=N/n1c(-c2cccs2)n[nH]c1=S -17.5%
Cn1c(=O)oc2cc(S(=O)(=O)CCC(=O)NCCc3ccc(Cl)cc3)ccc21 -5.87%
C/C(=N\NC(=O)c1cccnc1)c1ccc(-c2ccccc2)cc1 -9.51%
CCOc1ccc(NC(=O)c2cc(S(=O)(=O)N3CCCC3)c[nH]2)cc1 -8.62%
O=S(=O)(Nc1ccc2nc(-c3cccc(Cl)c3)oc2c1)c1ccccc1 10%
CCOC(=O)Nc1ccccc1N1C(=O)c2ccccc2C1=O -1.89%
COC(=O)c1ccc2c(c1)N(CC(=O)Nc1ccc(C)c(C)c1)C(=O)c1ccccc1S2 0.44%

Potency, active:
O=[N+]([O-])c1ccccc1Nc1ccc(O)cc1 22.4 µM
CCCOc1ccc(Cn2c(O)cc(=O)[nH]c2=O)cc1 25.1 µM
CCSC1=C(C#N)C(=O)n2c1cc1c2CCCC1 25.1 µM
COc1ccccc1C1=Nc2cccc3cccc(c23)N1 11.2 µM
Cc1nonc1NC(=O)CSc1nc2ccccc2cc1C#N 1.78 µM
COCCOC(=O)c1sc(=S)n(CCOC)c1N 28.2 µM
Nc1[nH][nH]c(=O)c1N=Nc1ccc2c(c1)OCO2 11.2 µM
CCN1C(=O)/C(=C2\SC(N3CCCCC3)=NC2=O)c2ccccc21 11.2 µM
CN(C)/N=C/c1cc(Cl)cc([N+](=O)[O-])c1O 15.8 µM
CCCS(=O)(=O)c1ncc(Cl)c(C(=O)Nc2scc(-c3ccccc3)c2C(=O)OCC)n1 7.94 µM
Oc1c(Cl)cc(Cl)c(Cl)c1Cc1c(O)c(Cl)cc(Cl)c1Cl 20 µM
O=C1c2ccccc2-c2ncnc3c(N4CCOCC4)cc(N4CCOCC4)c1c23 8.91 µM
CN(C)N=Nc1ccc2nc[nH]c2c1 4.47 µM
CN(C)c1ccc(/C=N/Nc2cc(N3CCOCC3)nc(N3CCOCC3)n2)cc1 7.94 µM
COc1ccc2nc(Nc3nc4cc5c(cc4s3)OCCO5)sc2c1 3.55 µM
Cc1ccnc(-n2sc3ccccc3c2=O)n1 14.1 µM
Cc1c(/C=N\NC(=O)c2cc3ccccc3o2)c2ccccc2n1C 3.55 µM
Clc1cccc(N=C2NN=C(c3ccc4c(c3)OCCO4)CS2)c1 15.8 µM
CN1/C(=c2/s/c(=C3/C(=O)N(c4ccccc4)NC3=Nc3ccccc3)n(C)c2=O)C(C)(C)c2ccccc21 7.94 µM
CN(C)c1ccc(N/C=C/C(=O)C(F)(F)F)cc1 10 µM

Potency, inactive:
Fc1ccc(/C=N/Nc2nc(-c3cccnc3)nc3ccccc23)cc1
